{"source": "paper PMC9574860", "about": "“Chemical Toolkit for PARK7: Potent, Selective, and High-Throughput” (Journal of Medicinal Chemistry, 2022)", "note": "The campaign covered roughly 7,900 compounds. About 400 (5.1%) showed an effect of 50% or more. The full list was thinned out, with strong results kept by preference.", "data": [{"target": "Parkinson's disease protein 7 (PARK7/DJ1) (human, UniProt Q99497)", "sequence (Q99497 whole entry, looked up, the tested form may be a part)": "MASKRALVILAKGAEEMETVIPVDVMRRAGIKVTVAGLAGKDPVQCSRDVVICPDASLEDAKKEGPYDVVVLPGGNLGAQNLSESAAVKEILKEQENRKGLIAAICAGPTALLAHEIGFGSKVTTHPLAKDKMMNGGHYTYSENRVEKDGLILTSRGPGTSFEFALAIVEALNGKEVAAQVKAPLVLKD", "assay": "primary screen, percent inhibition; read as competition with a fluorescent probe by fluorescence polarization; higher = more effect of the substance", "conditions": "100 µM", "in_short": "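Covalent fragments at 100 μM final were incubated 2 h with 0.2 μM PARK7, then 20 nM probe JYQ-107 added for a further 2 h. Fluorescence polarization read at 480/520 nm; relative FP loss versus reference controls gave remaining enzyme activity.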", "units": {"Inhibition %": "%"}, "values": [{"molecule": "O=C(O)C=CC(=O)Nc1ccc(F)cc1", "Inhibition %": 7.34}, {"molecule": "O=C(CCCl)Nc1ccc2c(c1)OCO2", "Inhibition %": 13.1}, {"molecule": "O=C1NC(c2ccccc2)C12CCCC2", "note": "(centres unmarked)", "Inhibition %": 3.32}, {"molecule": "C=CC(=O)NC1CCOC2(CCSC2)C1", "note": "(centres unmarked)", "Inhibition %": 6.26}, {"molecule": "Cc1csc(NC(=O)CCl)n1", "Inhibition %": -1.74}, {"molecule": "FC(F)(F)c1ccccc1OCC1CO1", "note": "(centres unmarked)", "Inhibition %": 11.7}, {"molecule": "Cc1nn(C)c(Cl)c1C=CC(=O)N1CCC(CN)CC1.Cl", "Inhibition %": 15.7}, {"molecule": "C=CC(=O)NC1CC(OCC)C12CCCC2", "note": "(centres unmarked)", "Inhibition %": 8.99}, {"molecule": "C=CC(=O)N1CCCCC1c1nc2ccccc2o1", "note": "(centres unmarked)", "Inhibition %": 7.43}, {"molecule": "CCCn1nc2c(cc1=O)CN(C1CC(C)OC1=O)CC2", "note": "(centres unmarked)", "Inhibition %": 86.8}, {"molecule": "N#Cc1ncn(CC(=O)N2CCc3sccc3C2)n1", "Inhibition %": 10.8}, {"molecule": "Cc1nc2ccccc2nc1S", "Inhibition %": 2.7}, {"molecule": "COC(=O)c1ccccc1S(=O)(=O)F", "Inhibition %": 52.5}, {"molecule": "CN(C)CCn1c(S)nc2ccccc2c1=O", "Inhibition %": 82.9}, {"molecule": "O=C(CCCl)N1CCc2sccc2C1", "Inhibition %": 33.2}, {"molecule": "Cc1occc1-c1nnc(SC2CCOC2=O)n1C", "note": "(centres unmarked)", "Inhibition %": 12.4}, {"molecule": "N#CC1(CCCl)CCCCC1", "Inhibition %": 3.15}, {"molecule": "Cc1cccc(N2CCN(C(=O)n3ccnc3)CC2)c1C", "Inhibition %": 6.87}, {"molecule": "CCn1cc(C2NC(=O)C23CCOCC3)cn1", "note": "(centres unmarked)", "Inhibition %": 2.01}, {"molecule": "O=S(=O)(F)c1cccc(S(=O)(=O)Nc2ncccn2)c1", "Inhibition %": 16.8}, {"molecule": "O=C(O)c1coc(C(=O)CCl)c1", "Inhibition %": 96.1}, {"molecule": "C=CC(=O)NCC1CCSC1", "note": "(centres unmarked)", "Inhibition %": 5.45}, {"molecule": "O=C(c1ccccc1)N1CCC(CCl)C1", "note": "(centres unmarked)", "Inhibition %": 2.86}, {"molecule": "CN(Cc1ccc(-c2ccc(Cl)cc2)o1)C(=O)CCl", "Inhibition %": 79.2}, {"molecule": "COCCCS(=O)(=O)N1CCC(Cl)CC1", "Inhibition %": 7.37}, {"molecule": "N#Cc1cnn(Cc2ccc(S(=O)(=O)F)cc2)c1", "Inhibition %": 7.21}, {"molecule": "CCc1cc2c(=O)n(CCS(=O)(=O)F)cnc2s1", "Inhibition %": 9.17}, {"molecule": "COc1ccc(NC(=O)CCl)cc1Cl", "Inhibition %": 28.1}, {"molecule": "Cc1ccc(F)c(OS(=O)(=O)c2cn[nH]c2C)c1", "Inhibition %": 11.7}, {"molecule": "CN(C)C(=O)Oc1ccc2c(c1)OCO2", "Inhibition %": -4.08}, {"molecule": "COc1ccc(C2=NC(=Cc3csc(C)n3)C(=O)O2)cc1", "Inhibition %": 14.1}, {"molecule": "Cn1cc(C=C(C#N)C(=O)NCCc2ccccc2)cn1", "Inhibition %": 9.69}, {"molecule": "CCN1CCN(c2ccc(NC(=O)CCl)cc2)CC1.Cl", "Inhibition %": 37.8}, {"molecule": "NC(=O)Nc1ccc(C(=O)CCl)cc1", "Inhibition %": 89.6}, {"molecule": "COc1ccc(CNC(=O)n2ccnc2)cc1OC", "Inhibition %": 6.72}, {"molecule": "Cn1cc(S(=O)(=O)F)c(N)n1", "Inhibition %": 7.95}, {"molecule": "CS(=O)(=O)NCCc1ccc(C(=O)CCl)cc1", "Inhibition %": 82.8}, {"molecule": "CC(c1ccc(F)cc1)N(C)C(=O)Cn1cnc(C#N)n1", "note": "(centres unmarked)", "Inhibition %": 11.3}, {"molecule": "CCc1ccc(C=CS(=O)(=O)Nc2onc(C)c2C)cc1", "Inhibition %": 4.3}, {"molecule": "O=C(CCl)NCCc1ccsc1", "Inhibition %": 27.9}, {"molecule": "C=CC(=O)NC(C)(C)c1cnn(C)c1", "Inhibition %": 3.17}, {"molecule": "C=CC(=O)N1CCOCC1c1c(C)nn(C)c1C", "note": "(centres unmarked)", "Inhibition %": 12.6}, {"molecule": "Cc1[nH]c2ccccc2c1C(=O)CCl", "Inhibition %": 6.53}, {"molecule": "Cc1nc(SC2CC(C)OC2=O)nc(C)c1C", "note": "(centres unmarked)", "Inhibition %": 3.23}, {"molecule": "COc1nc(C)ccc1C(=O)Nc1cccc(S(=O)(=O)F)c1", "Inhibition %": 11.7}, {"molecule": "Cn1cnc2ccc(S(=O)(=O)F)cc21", "Inhibition %": 43.4}, {"molecule": "N#CC(=Cc1ccc(N2CCOCC2)cc1)C(N)=O", "Inhibition %": 12.7}, {"molecule": "Cl.O=S(=O)(F)CC1CCCNC1", "note": "(centres unmarked)", "Inhibition %": 7.49}, {"molecule": "Cc1ccc(CNC(=O)CCl)cc1", "Inhibition %": 1}, {"molecule": "Cc1ccccc1OCC1CO1", "note": "(centres unmarked)", "Inhibition %": 13.4}, {"molecule": "C=CC(=O)Nc1ccc(Cl)cc1", "Inhibition %": 5.59}, {"molecule": "CC1CN(CC2OCCO2)CCC1c1ccccc1", "note": "(centres unmarked)", "Inhibition %": 8.86}, {"molecule": "N#Cc1ccc2cc[nH]c2n1", "Inhibition %": 68.4}, {"molecule": "CN(Cc1nc2ccccc2[nH]1)S(=O)(=O)C1=CCCCC1", "Inhibition %": 8.82}, {"molecule": "N#CC(=Cc1ccccc1)C(=O)N1CCC(C(N)=O)CC1", "Inhibition %": 9.67}, {"molecule": "CCCn1c(C)cc(C(=O)Cn2cnc(C#N)n2)c1C", "Inhibition %": 6.57}, {"molecule": "COC(=O)c1ccc(Cl)cc1S(=O)(=O)F", "Inhibition %": 96.1}, {"molecule": "CCN(CC)CCn1c(S)nc2ccccc2c1=O", "Inhibition %": 4.52}, {"molecule": "COC(=O)c1cc(B2OC(C)(C)C(C)(C)O2)c(C)cn1", "Inhibition %": 4.59}, {"molecule": "CC1(C)[C@@H](Nc2cnc(C#N)cn2)[C@@H]1c1ccccc1", "note": "(racemic)", "Inhibition %": 10.2}, {"molecule": "Cc1cccc(Oc2ccc(NC(=O)CCl)cc2)c1", "Inhibition %": 81.6}, {"molecule": "C=CC(=O)N(Cc1nc(-c2cccnc2)no1)C(C)C", "Inhibition %": 22.6}, {"molecule": "O=C(CCl)Nc1ccc(OC(F)F)cc1", "Inhibition %": 82.8}, {"molecule": "Cc1nn(-c2ccccc2)c(C)c1CNC(=O)CCl", "Inhibition %": 13.2}, {"molecule": "CCN(C(=O)CCl)C1CCCCC1", "Inhibition %": 9.37}, {"molecule": "Cc1cc(SC#N)cc(C)c1NC(=O)CCl", "Inhibition %": 4.28}, {"molecule": "O=C(O)CNS(=O)(=O)C=Cc1ccccc1", "Inhibition %": 84.3}, {"molecule": "C=CC(=O)N1CCN(C(=O)CC(F)(F)F)CC1", "Inhibition %": 12.4}, {"molecule": "C=CC(=O)NCC1CCC2(CCC2)CO1", "note": "(centres unmarked)", "Inhibition %": 5.32}, {"molecule": "O=S(=O)(F)c1ccc(S(=O)(=O)NC2CCCC2O)cc1", "note": "(centres unmarked)", "Inhibition %": 16.5}, {"molecule": "O=C1CCc2cc(C(=O)CCl)c(F)cc2N1", "Inhibition %": 1.18}, {"molecule": "O=C(CCl)N1CCN(S(=O)(=O)Cc2ccccc2)CC1", "Inhibition %": 13.1}, {"molecule": "C=CC(=O)N1CCCC1C", "note": "(centres unmarked)", "Inhibition %": 7.71}, {"molecule": "O=C(CCl)N1CCNC1=O", "Inhibition %": 78}, {"molecule": "C=CC(=O)NCc1cc(C)on1", "Inhibition %": 8.31}, {"molecule": "CN1Cc2cc(C(=O)CCl)ccc2NC1=O", "Inhibition %": 11.5}, {"molecule": "Cc1ccc(C=CC(=O)N2CC(=O)Nc3ccccc32)o1", "Inhibition %": 15.2}, {"molecule": "C=CC(=O)N1C[C@H](CC)CC[C@H]1C", "note": "(racemic)", "Inhibition %": 10.5}, {"molecule": "O=c1[nH]nc(S)n2cccc12", "Inhibition %": 26.7}, {"molecule": "CC(C)(C)n1nccc1B1OC(C)(C)C(C)(C)O1", "Inhibition %": 6.06}, {"molecule": "Cc1cccc(C)c1N1C(=O)CN=C1S", "Inhibition %": 1.33}, {"molecule": "Cc1ccccc1N1CCN(C(=O)n2ccnc2)CC1", "Inhibition %": 8.38}, {"molecule": "N#CC(=Cc1ccccc1)C(=O)Nc1nncs1", "Inhibition %": 3.58}, {"molecule": "Nc1nccnc1S", "Inhibition %": 26.8}, {"molecule": "O=C1COc2ccc(C(=O)CCl)cc2N1", "Inhibition %": 8.16}, {"molecule": "C=CC(=O)NCc1cccnc1N1CCOCC1", "Inhibition %": 4.99}, {"molecule": "O=S(=O)(C=Cc1ccccc1)Nc1ccc(F)c(F)c1", "Inhibition %": 1.18}, {"molecule": "C=CC(=O)NCc1ccc(C)s1", "Inhibition %": 1.04}, {"molecule": "CCN(CC)S(=O)(=O)c1cccc(NC(=O)CCl)c1", "Inhibition %": 22.5}, {"molecule": "Cc1csc(NC(=O)CCN2C(=O)CCC2=O)n1", "Inhibition %": 5.08}, {"molecule": "CC1(C)OB(c2ccc(N)c(CO)c2)OC1(C)C", "Inhibition %": 7.71}, {"molecule": "Cc1nc(C)c(C(=O)CCl)o1", "Inhibition %": 95.2}, {"molecule": "O=C(c1cccs1)N1CCCCC1CCS(=O)(=O)F", "note": "(centres unmarked)", "Inhibition %": 84.1}, {"molecule": "C=CC(=O)N1CCN(CC2CCOCC2)CC1", "Inhibition %": 12.9}, {"molecule": "O=C1NC(=O)C(CCS(=O)(=O)F)N1", "note": "(centres unmarked)", "Inhibition %": 97.6}, {"molecule": "Cn1ccc(C(=O)CCl)c1", "Inhibition %": 49}, {"molecule": "N[C@@H]1CCN(C(=O)C=Cc2cc3ccccc3o2)C1", "Inhibition %": 18.2}, {"molecule": "CN(CC1COc2ccccc2O1)C(=O)CCl", "note": "(centres unmarked)", "Inhibition %": 96.7}, {"molecule": "Cn1nccc1C(=O)CCl", "Inhibition %": 15.4}, {"molecule": "COc1cc(S(=O)(=O)n2cccn2)ccc1F", "Inhibition %": 1.65}, {"molecule": "Cc1cc(C(=O)Cn2cnc(C#N)n2)c(C)s1", "Inhibition %": 2.94}, {"molecule": "CC(C)N(C)C(=O)CCc1ccc(S(=O)(=O)F)cc1", "Inhibition %": 4.68}, {"molecule": "C=CC(=O)N1CC(C)OC(COC)C1", "note": "(centres unmarked)", "Inhibition %": 6.19}, {"molecule": "CN(Cc1ccccc1Br)C(=O)CCl", "Inhibition %": 93.9}, {"molecule": "CC1CN(C(=O)C=Cc2ccnn2C)CC(C)N1.Cl", "note": "(centres unmarked)", "Inhibition %": 14.8}, {"molecule": "C=CCNC(=O)C(C#N)=Cc1cc(F)ccc1F", "Inhibition %": 6.92}, {"molecule": "O=C1CN(C(=O)CCl)CCN1", "Inhibition %": 62.6}, {"molecule": "CNC(=O)C(NC(=O)CCl)c1ccccc1", "note": "(centres unmarked)", "Inhibition %": 8.83}, {"molecule": "O=C(CN1C(=O)CCC1=O)c1ccccc1F", "Inhibition %": 9.1}, {"molecule": "O=c1onc(-c2ncccn2)n1Cc1ccccc1F", "Inhibition %": 1.26}, {"molecule": "CC1CC1C(=O)N1CCOC(CS(=O)(=O)F)C1", "note": "(centres unmarked)", "Inhibition %": 11.8}, {"molecule": "C=CC(=O)N1C[C@]2(C)CC[C@@H](C2)C1(C)C", "Inhibition %": 15}, {"molecule": "O=S(=O)(F)CCn1nnc(-c2ccccc2)n1", "Inhibition %": 35.7}, {"molecule": "C=CC(=O)Nc1cc(CC(C)(C)C)nn1C", "Inhibition %": 8.54}, {"molecule": "ClCCc1cscn1", "Inhibition %": 5.31}, {"molecule": "O=C(CCl)c1ccc(O)cc1O", "Inhibition %": 81.9}, {"molecule": "Cc1ccc(C=C(C#N)C(N)=O)c(C)c1", "Inhibition %": 4.01}, {"molecule": "Cc1ccc2oc(C#N)nc2c1", "Inhibition %": 9.34}, {"molecule": "Cc1cc(I)ccc1NC(=O)CCl", "Inhibition %": 7.36}, {"molecule": "Cn1cc(C(=O)CCl)cn1", "Inhibition %": 77.2}, {"molecule": "O=S(=O)(F)c1ccc2[nH]ncc2c1", "Inhibition %": 53}, {"molecule": "C=CC(=O)N1CCN(C(=O)OCC(C)C)CC1", "Inhibition %": 11.5}, {"molecule": "O=c1[nH]c(Cc2ccncc2)no1", "Inhibition %": 6.48}, {"molecule": "N#Cc1ncccc1O", "Inhibition %": 23.2}, {"molecule": "Clc1ccc(Cl)c(OCC2CO2)c1", "note": "(centres unmarked)", "Inhibition %": 5.37}]}]}
